This is an account of results in PMC12820563, “FoxP3 forms a head-to-head dimer in vivo and stabilizes its multimerization on adjacent microsatellites”.

In all, about 16,000 sequences were measured (“rpm ratio (pull-down/input)”: median about 0.94, highest 2% from about 1.7 on). The sample holds the highest values, similar sequences and a random draw of the others, so the mix is not that of the screen.

The assay concerns the target T1, MBP-FoxP1dN (Mus musculus, UniProt P58462 326-579).
T1 sequence: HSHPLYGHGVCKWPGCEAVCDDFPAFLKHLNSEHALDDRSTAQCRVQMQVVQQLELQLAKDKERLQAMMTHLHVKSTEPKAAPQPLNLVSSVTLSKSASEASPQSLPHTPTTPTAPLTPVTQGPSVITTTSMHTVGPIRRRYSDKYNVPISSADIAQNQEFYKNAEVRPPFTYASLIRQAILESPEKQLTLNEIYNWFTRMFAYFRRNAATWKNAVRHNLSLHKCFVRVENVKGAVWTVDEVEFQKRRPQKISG
Description: PD-seq (MBP pull-down with sequencing); 20 mM Tris-HCl pH 7.5, 100 mM NaCl, 1.5 mM MgCl2, 0.4 uM protein, 0.1 uM dsDNA library, 30 min, room temperature, amylose pull-down; high values mean tight binding. As to conditions: protein: recombinant; tags: His6-MBP; chain copies: 2; dsDNA, one strand shown. The procedure, abridged: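 The N-terminus-lacking fragment of mouse FoxP3 or FoxP1 carried a His6-MBP tag and was expressed in E. coli. At 0.4 µM it was incubated with 0.1 µM Klenow-filled degenerate double-stranded DNA library for 30 min at room temperature in Tris pH 7.5 buffer with NaCl and MgCl2, and complexes were caught on amylose resin, washed three times, released with proteinase K, PCR-barcoded and Illumina-sequenced. Binding is reads-per-million enrichment of pull-down over input with replicates pooled.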
For “GATGATTGTTCTCCCAGCTGATGAATTTGGGATGTCGAGTAAACAAATTTTCCTAATCTTTCTGTTCAAGCGCCATCTAC”, the binding signal is 0.922 RPM ratio (pull-down/input).

Take “GATGATTGTTCTCCCAGCTGATGAATTCCACAGTTCGAGTAAACAAATTTTCCTAATCTTTCTGTTCAAGCGCCATCTAC”: the binding signal was 0.831 RPM ratio (pull-down/input).

Regarding “GATGATTGTTCTCCCAGCTGATGAATTATGTCGCTCGAGTAAACAAATTTTCCTAATCTTTCTGTTCAAGCGCCATCTAC”, the binding signal is 1.01 RPM ratio (pull-down/input).

As to “GATGATTGTTCTCCCAGCTGATGAATTGTATTAGTCGAGTAAACAAATTTTCCTAATCTTTCTGTTCAAGCGCCATCTAC”, the binding signal is 1.3 RPM ratio (pull-down/input).

In the case of “GATGATTGTTCTCCCAGCTGATGAATTAATGTTTTCGAGTAAACAAATTTTCCTAATCTTTCTGTTCAAGCGCCATCTAC”, the binding signal is 2.45 RPM ratio (pull-down/input).

“GATGATTGTTCTCCCAGCTGATGAATTAGCAACTTCGAGTAAACAAATTTTCCTAATCTTTCTGTTCAAGCGCCATCTAC”: the binding signal was 1.12 RPM ratio (pull-down/input).

Turning to “GATGATTGTTCTCCCAGCTGATGAATTGCAATCATCGAGTAAACAAATTTTCCTAATCTTTCTGTTCAAGCGCCATCTAC”, the binding signal was 1.48 RPM ratio (pull-down/input).

As for “GATGATTGTTCTCCCAGCTGATGAATTGCTGTTGTCGAGTAAACAAATTTTCCTAATCTTTCTGTTCAAGCGCCATCTAC”, the binding signal was 2.5 RPM ratio (pull-down/input).

Take “GATGATTGTTCTCCCAGCTGATGAATTACCAATTTCGAGTAAACAAATTTTCCTAATCTTTCTGTTCAAGCGCCATCTAC”: the binding signal is 1.13 RPM ratio (pull-down/input).

In the case of “GATGATTGTTCTCCCAGCTGATGAATTTTGTTGATCGAGTAAACAAATTTTCCTAATCTTTCTGTTCAAGCGCCATCTAC”, the binding signal is 2.8 RPM ratio (pull-down/input).

As to “GATGATTGTTCTCCCAGCTGATGAATTTGACGAATCGAGTAAACAAATTTTCCTAATCTTTCTGTTCAAGCGCCATCTAC”, the binding signal was 0.846 RPM ratio (pull-down/input).

With “GATGATTGTTCTCCCAGCTGATGAATTGGTATTCTCGAGTAAACAAATTTTCCTAATCTTTCTGTTCAAGCGCCATCTAC”, the binding signal was 1.02 RPM ratio (pull-down/input).

As for “GATGATTGTTCTCCCAGCTGATGAATTCTTTAGGTCGAGTAAACAAATTTTCCTAATCTTTCTGTTCAAGCGCCATCTAC”, the binding signal was 0.821 RPM ratio (pull-down/input).

On to “GATGATTGTTCTCCCAGCTGATGAATTACTTTGCTCGAGTAAACAAATTTTCCTAATCTTTCTGTTCAAGCGCCATCTAC”, for which the binding signal was 1.02 RPM ratio (pull-down/input).

As to “GATGATTGTTCTCCCAGCTGATGAATTCAATGAATCGAGTAAACAAATTTTCCTAATCTTTCTGTTCAAGCGCCATCTAC”, the binding signal was 0.93 RPM ratio (pull-down/input).

Regarding “GATGATTGTTCTCCCAGCTGATGAATTATCTGTCTCGAGTAAACAAATTTTCCTAATCTTTCTGTTCAAGCGCCATCTAC”, the binding signal is 0.945 RPM ratio (pull-down/input).

Turning to “GATGATTGTTCTCCCAGCTGATGAATTTTCTTTGTCGAGTAAACAAATTTTCCTAATCTTTCTGTTCAAGCGCCATCTAC”, the binding signal was 1.11 RPM ratio (pull-down/input).

“GATGATTGTTCTCCCAGCTGATGAATTGAGTCAATCGAGTAAACAAATTTTCCTAATCTTTCTGTTCAAGCGCCATCTAC”: the binding signal was 1.01 RPM ratio (pull-down/input).

Regarding “GATGATTGTTCTCCCAGCTGATGAATTCTGTACATCGAGTAAACAAATTTTCCTAATCTTTCTGTTCAAGCGCCATCTAC”, the binding signal is 1.09 RPM ratio (pull-down/input).

In the case of “GATGATTGTTCTCCCAGCTGATGAATTGAGATGCTCGAGTAAACAAATTTTCCTAATCTTTCTGTTCAAGCGCCATCTAC”, the binding signal is 1.07 RPM ratio (pull-down/input).

For the sequence “GATGATTGTTCTCCCAGCTGATGAATTATGGTTTTCGAGTAAACAAATTTTCCTAATCTTTCTGTTCAAGCGCCATCTAC”, the binding signal is 1.24 RPM ratio (pull-down/input).

As for “GATGATTGTTCTCCCAGCTGATGAATTTTTGCTGTCGAGTAAACAAATTTTCCTAATCTTTCTGTTCAAGCGCCATCTAC”, the binding signal was 1.59 RPM ratio (pull-down/input).

Consider “GATGATTGTTCTCCCAGCTGATGAATTGTTATATTCGAGTAAACAAATTTTCCTAATCTTTCTGTTCAAGCGCCATCTAC”, for which the binding signal was 1.57 RPM ratio (pull-down/input).

On to “GATGATTGTTCTCCCAGCTGATGAATTCCGCCTATCGAGTAAACAAATTTTCCTAATCTTTCTGTTCAAGCGCCATCTAC”, for which the binding signal was 0.791 RPM ratio (pull-down/input).

“GATGATTGTTCTCCCAGCTGATGAATTATTGCTTTCGAGTAAACAAATTTTCCTAATCTTTCTGTTCAAGCGCCATCTAC”: the binding signal was 1.74 RPM ratio (pull-down/input).

Regarding “GATGATTGTTCTCCCAGCTGATGAATTGTATTACTCGAGTAAACAAATTTTCCTAATCTTTCTGTTCAAGCGCCATCTAC”, the binding signal is 1.24 RPM ratio (pull-down/input).

With “GATGATTGTTCTCCCAGCTGATGAATTCTCGTCATCGAGTAAACAAATTTTCCTAATCTTTCTGTTCAAGCGCCATCTAC”, the binding signal was 0.998 RPM ratio (pull-down/input).

Turning to “GATGATTGTTCTCCCAGCTGATGAATTTTTTGCTTCGAGTAAACAAATTTTCCTAATCTTTCTGTTCAAGCGCCATCTAC”, the binding signal was 0.938 RPM ratio (pull-down/input).

Regarding “GATGATTGTTCTCCCAGCTGATGAATTGAGATCATCGAGTAAACAAATTTTCCTAATCTTTCTGTTCAAGCGCCATCTAC”, the binding signal was 0.904 RPM ratio (pull-down/input).

As for “GATGATTGTTCTCCCAGCTGATGAATTTTGGATGTCGAGTAAACAAATTTTCCTAATCTTTCTGTTCAAGCGCCATCTAC”, the binding signal was 0.849 RPM ratio (pull-down/input).

Turning to “GATGATTGTTCTCCCAGCTGATGAATTTGTAACATCGAGTAAACAAATTTTCCTAATCTTTCTGTTCAAGCGCCATCTAC”, the binding signal is 1.45 RPM ratio (pull-down/input).
